According to PubChem BioAssay (NCI):
Compounds without any hit were thinned out: in the full panel of roughly 83,000, 20% have a hit.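 Negative percent growth values reflect cell death: -40 means 40% of the cells present at the start died, and -100 means all died.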 A number with no mark means an inactive call. Activity calls are given as the source filed them. How the source made its calls: active means growth percent below 10; inactive means the rest.

Test system: HL-60(TB) leukemia
Experiment: NCI-60 one-dose screen, 48 h (100 = growth as untreated, 0 = no growth, -100 = all killed)
Settings: 10 µM unless noted

| SMILES | growth |
| --- | --- |
| O=c1cc(CSc2nnc(SCc3cc(=O)oc4c3ccc3ccccc34)o2)c2ccc3ccccc3c2o1 | 97.8% |
| CC1CC2Oc3ccc(Cl)cc3C(=O)N2O1 (stereo not given) | 110% |
| CCCN=C(N)c1ccc(NC(=O)c2ccc(C(=O)Nc3ccc(C(N)=NCCC)cc3)cc2)cc1 | 77% |
| O=C1/C(=C/c2ccccc2[N+](=O)[O-])COc2ccc(O)cc21 | -8.06% (active) |
| O=c1c2c3c(sc2n2cnnc2n1Cc1ccccc1)CCCC3 | 84.3% |
| CC1(C)CNC(=O)N1 | 101% |
| COC(=O)CCc1cc(O)c2c(c1)[C@@H](C(=O)OC)[C@H](c1ccc(O)c(O)c1)O2 | 9.9% (active) |
| Cc1ccc(C(CC(=O)O)c2c(C)[nH][nH]c2=O)cc1 (stereo not given) | 98.8% |
| COC(=O)C1=C(C(=O)ON)C2C=CC1(C(Cc1ccccc1)Nc1ccccc1)O2 (stereo not given) | 18.9% |
| C/C(Cc1ccc(Cl)cc1)=C(\c1ccc(O)cc1)c1ccc(Cl)cc1 | 95.7% |
| CC(=O)O[C@H]1CC[C@@]2(C)[C@@H](CC[C@@H]3[C@@H]2CC[C@@]2(C)[C@H]3CC[C@]2(O)C(C)=O)C1 | 93.5% |
| COc1ccc(CCNC=O)cc1OC | 96.9% |
| COc1ccc(C(=O)OC2C(OC3C(O)COC(O[C@H]4C[C@H]5[C@@H]6CC=C7C[C@@H](O)CC[C@]7(C)[C@H]6CC[C@]5(C)[C@H]4[C@H](C)C(=O)CCC(C)C)C3OC(=O)C(C)C)OCC(O)C2O)cc1 (stereo not given in full) | -17% (active) |
| COc1cc(/C=C2\CCC/C(=C\c3cc(CN4CCOCC4)c(O)c(OC)c3)C2=O)cc(CN2CCOCC2)c1O | 4.24% (active) |
| COc1ccc(C2=NN(C(C)=O)C(c3cn(Cc4ccc(Cl)cc4)c4ccccc34)C2)cc1 (stereo not given) | 79.5% |
| CCOC(=O)c1c(C)oc2ncnc(Nc3ccc(C(=O)NCCc4ccccc4)cc3)c12 | 87.7% |
| O=C(/C=C/C12c3ccccc3C(c3ccccc31)C1C(=O)NC(=O)C12)c1ccc(F)cc1 (stereo not given) | -19.5% (active) |
| CCCCCC(=O)N(CCCC)CCCC | 109% |

| SMILES | growth |
| --- | --- |
| COc1ccc(S(=O)(=O)n2ccc(-c3ccc4c(c3)CCC(C)(C)O4)n2)cc1OC | 94.7% |
| CC(C(=O)n1cc(-c2ccccc2)c(-c2ccccc2)c1)c1ccccc1 (stereo not given) | 106% |
| O=C(Nc1ccccc1O)c1ccc(-c2ccc(Cl)cc2Cl)o1 | 83.7% |
| Cc1[nH]n(C(=S)Nc2nc3cc(Cl)c(F)cc3s2)c(=O)c1N=Nc1ccc(F)c(Cl)c1 | 127% |
| Cn1cc(-c2csc(-c3cn(C)c4ncccc34)n2)c2ccccc21 | -3.85% (active) |
| O=C(/C=C/c1ccc[nH]1)c1ccc(-n2ccc(C(F)(F)F)n2)c(F)c1 | -11.3% (active) |
| CCCCCCNc1nc(NCCCCCC)c2[nH]c(NCCCCCC)nc2n1 | -60.2% (active) |
| CC(=O)O[C@@]12CO[C@@H]1C[C@H](O)[C@@]1(C)C(=O)[C@H](O)C3=C(C)[C@@H](OC(=O)[C@H](O)[C@@H](NC(=O)OC(C)(C)C)c4ccccc4)C[C@@](O)([C@@H](OC(=O)c4ccccc4)C12)C3(C)C (stereo not given in full) | -12.9% (active) |
| COc1ccc(N(Cc2cc(OC)c(OC)c(OC)c2)C2OC(=O)c3ccccc32)cc1 (stereo not given) | 2.92% (active) |
| CCCc1cc2cc(-n3nc(C)c4c3CC(C)(C)CC4=O)cc(NC3CCC(O)CC3)c2c(=O)[nH]1 (stereo not given) | 2.27% (active) |
| Cc1ccc2c(c1)c(-c1nc(-c3c[nH]c4ncccc34)cs1)cn2C | 84.1% |
| COc1ccc(-c2cc(/C=C3\C(=O)Nc4cc(Cl)ccc43)[nH]n2)cc1 | -11.7% (active) |
| CNCCCNc1nc2ccccc2c2c(=O)c3cc(F)ccc3sc12 | -5.1% (active) |
| CC1(C)CC[C@]2(C(=O)N3CCOCC3)CC[C@]3(C)C(=CC[C@@H]4[C@@]5(C)CC[C@H](OC(=O)c6cccnc6)C(C)(C)[C@@H]5CC[C@]43C)[C@@H]2C1 | 45.4% |
| CCOC(=O)c1c(C)c2c(n1Cc1ccccc1)CSc1cc(C#N)c(=O)[nH]c1-2 | 76.8% [100 µM] |
| COc1cc(C2=NN(C=O)C(c3cccc(Nc4ccnc5cc(Cl)ccc45)c3)C2)cc(OC)c1OC (stereo not given) | 75.4% |
| CCOC(=O)/C(=C/CC/C(C)=C/CC/C(C)=C/CCc1ccoc1)CC(=O)N1CCCCC1 | -35.2% (active) |
